Reference: PubChem BioAssay AID504834 (National Center for Advancing Translational Sciences (NCATS), 2011)
Screen size: about 320,000 compounds; about 22,000 (6.9%) were called active. About 27% were inconclusive and are not listed. For the sample, actives were picked, then their nearest neighbours and some compounds at random. Unmarked numbers belong to inactive results. Calls follow the shape of the dose curve; as a rule, active = well fitted inhibition curve with a large enough effect; inconclusive = small, poorly fitted or top-dose-only effect, or another doubt; inactive = no such curve, though single readings can be large or run the other way.

test: Primary qHTS for delayed death inhibitors of the malarial parasite plastid, 96 hour incubation; details: P. falciparum luciferase reporter growth; series mostly up to 28.7 µM; activity change, negative = inhibition: at the top concentration
In short: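 96 h incubation, 37 C, 5% CO2, of luciferase-reporter P. falciparum-infected RBCs (2% hematocrit, 0.05% parasitemia final) with test compounds; endpoint luminescence.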
% is scaled to controls: 0 for no effect and ±100 for the full control effect; potency is read from the fitted curve at half-maximal effect.

Point of comparison: `Cc1cc(C(F)F)nn1CC(=O)NC1CCCCCC1`, “activity change, negative = inhibition” value -19.5%. Against it:
- Cc1cc(OCCCCOc2ccc(C#N)cc2)ccc1[N+](=O)[O-] — higher, 12.6%
- COc1ccc(CCOC(=O)CNC(=O)c2ccc(Cl)cc2Cl)cc1 — higher, -13.4%
- Cc1cc(C)c(S(=O)(=O)Nc2c(C)n(C)n(-c3ccccc3)c2=O)cc1[N+](=O)[O-] — higher, -2.69%
- CCCn1nnc(NC(=O)COc2ccc(CC)cc2)n1 — higher, 5.36%
- CCCOc1cccc(C(=O)NCCCNC(=O)c2cccnc2)c1 — higher, 95.6%
- CN(C)c1ccc(CNC(=O)CN2C(=O)COc3ccc(S(=O)(=O)N4CCCC4)cc32)cc1 — higher, 12.7%
- NC(N)=Nc1nc(-c2ccccc2)c2cc(Cl)ccc2n1 — higher, 51.4%
- COc1ccc(NC(=O)COc2ccc(C(=O)c3ccc(F)cc3)cc2)cc1S(N)(=O)=O — lower, -26.2%
- CC(=O)NCC(=O)NC1CCCc2c1cnn2-c1ccccc1F (stereo not given) — higher, -6.37%
- COc1cc(OC)c(S(=O)(=O)Nc2ccccc2C(=O)O)cc1S(=O)(=O)Nc1ccccc1C(=O)O — higher, -13.4%
- O=C(O)c1ccc(F)c(S(=O)(=O)Nc2ccccc2)c1 — higher, 24.9%
- CN1CCN(c2ncc3c(n2)CC(c2ccccc2F)CC3=O)CC1 (stereo not given) — higher, 40.8%
- COc1ccccc1C(C)NC(=O)Cc1ccsc1 (stereo not given) — higher, 2.57%
- CCCCOc1ccc(CON(C(C)=O)C(C)=O)cc1Cl — higher, 5.53%
- O=C(CNC(=O)c1ccccc1)Oc1ccc([N+](=O)[O-])cc1 — higher, 1.08%
- CC(Cc1cccs1)NCc1ccc(Cl)cc1 (stereo not given) — higher, 54.2%
- CC(Cc1cccs1)NC(=O)c1cccc(Cl)c1 (stereo not given) — higher, 43.8%
- CCCc1ccc(OCCNC(=O)c2ccccc2Br)cc1 — higher, -8.4%
- CC(/C=C/c1ccco1)=N/NC(=O)C1COc2ccccc2O1 (stereo not given) — higher, -5.91%
- O=C(N/N=C\c1cc2c(cc1Cl)OCO2)c1ccc(Br)s1 — higher, 19%
- Cc1cc(C)c(S(=O)(=O)NCC2CCC(C(=O)NCc3ccc4c(c3)OCO4)CC2)c(C)c1 (stereo not given) — lower, -66.7%
- COc1ccc(C(=O)NCC2CCCN2S(=O)(=O)c2cccs2)cc1OC (stereo not given) — higher, -4.53%

For `CCCOc1cccc(C(=O)Nc2nnn(CCC)n2)c1`, the Potency was 4.65 µM (active).
In the case of `Clc1ccc2nc3c(c(-c4ccccc4)c2c1)CNCC3`, the Potency is reported as 13.1 µM (active).
For `COc1ccc(Cl)cc1S(=O)(=O)Nc1cccc(C(=O)O)c1`, the Potency was 10.4 µM (active).
For `CC(Cc1cccs1)N(Cc1ccc(Cl)cc1)C(=O)c1ccncc1` (stereo not given), the Potency was 13.1 µM (active).
With `O=C(N/N=C/c1cc2c(cc1Br)OCO2)C1COc2ccccc2O1` (stereo not given) the Potency was 7.38 µM (active).
In the case of `Cc1cc(C)c(S(=O)(=O)N2CCCC2CNC(=O)c2ccc3c(c2)OCO3)c(C)c1` (stereo not given), the Potency is reported as 11.7 µM (active).

`Clc1cccc(-c2nc(NCC3CCCO3)c3ccccc3n2)c1` (stereo not given) showed an activity change, negative = inhibition of 37.3% [at 5.75 µM].
